Sampled rows, rich in hits. Any-hit rate of the full collection: about 3.7%.
TMEM16A act: activators or potentiators of mouse TMEM16A chloride channel; Q8BHY3; B-score at 10 µM; HEK293 TMEM16A/YFP-H148Q/I152L, iodide quench fluorescence; active compounds read low; hit rate 0.3% among 340,000;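 active = fluorescence-ratio B-score plate-corrected deviation score at least 3 library SD below zero, with starting fluorescence score within 5 deviations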;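 also: channel opened by trigger with iodide after compound preincubation; score built on the fluorescence ratio of max minus min over baseline; more negative score means more quench and so TMEM16A activation or potentiation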
CHT allo act: human CHT allosteric activation; Q9GZV3; CHT-expressing cells, membrane potential dye, choline EC20; active compounds read high; LV-AA mutant CHT in HEK293 cells; B-score at 10 µM; hit rate 0.49% among 310,000;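 active = initial fluorescence not abnormally high and integrated response B-score, plate-corrected, over 3 SD above library mean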
Target sequence (Q9GZV3 whole entry, looked up): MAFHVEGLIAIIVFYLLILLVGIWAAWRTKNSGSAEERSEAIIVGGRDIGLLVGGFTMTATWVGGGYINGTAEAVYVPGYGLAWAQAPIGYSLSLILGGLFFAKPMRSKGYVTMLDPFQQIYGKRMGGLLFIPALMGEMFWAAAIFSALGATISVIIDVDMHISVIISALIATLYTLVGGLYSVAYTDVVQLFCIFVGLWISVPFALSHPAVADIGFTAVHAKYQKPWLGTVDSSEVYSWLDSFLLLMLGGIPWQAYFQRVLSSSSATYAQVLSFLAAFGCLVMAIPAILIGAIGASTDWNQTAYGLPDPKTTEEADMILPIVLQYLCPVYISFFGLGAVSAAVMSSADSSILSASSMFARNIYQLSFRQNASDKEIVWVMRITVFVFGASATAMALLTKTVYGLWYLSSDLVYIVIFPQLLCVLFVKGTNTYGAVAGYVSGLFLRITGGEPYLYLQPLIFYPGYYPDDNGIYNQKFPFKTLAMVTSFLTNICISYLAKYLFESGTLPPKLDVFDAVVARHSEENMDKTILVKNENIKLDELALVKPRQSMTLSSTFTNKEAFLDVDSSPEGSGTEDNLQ
Kir21 inh: blocks the mouse Kir2.1 inward-rectifier potassium channel. P35561. HEK293-Kir2.1, FluxOR thallium flux fluorescence; active compounds read low. B-score at 10 µM. hit rate 0.85% among 310,000;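 active = fluorescence ratio B-score at or below minus 3 SD of library scores, with starting-brightness B-score within 2 SD, cut at about -4.2 in these data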;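 also: channel flux triggered by added potassium and thallium sulfate stimulus; B-score of peak minus minimum fluorescence over baseline after thallium stimulus; more negative B-score means stronger Kir2.1 block with less thallium influx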
CHT inh: inhibits the human high affinity choline transporter; CHT-expressing cells, membrane potential dye, choline response; active compounds read low; B-score at 10 µM; hit rate 0.86% among 310,000;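 active = B-score over 3 SD under the library average, and starting fluorescence ratio not unusually high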;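 also: choline stimulus applied at its EC90 after an EC20 pre-addition; B-score computed on integrated fluorescence ratio after choline addition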
GPR7 antagonist: blocks human GPR7 receptor signaling; P48145; GPR7-expressing cells, fluorescence antagonist assay; inhibition, % at 4.4 µM; hit rate 1.1% among 290,000; AID 1861; in the data active = inhibition above about 16%, passing the limit was not always enough;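 also: cells stimulated with the agonist NPW; 0% = agonist with vehicle and 100% = vehicle without agonist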
TMEM16A inh: blocks the mouse calcium-activated chloride channel TMEM16A; Q8BHY3; HEK293 TMEM16A/YFP iodide influx fluorescence, ionomycin; normalized B-score (activity score, 25-100; higher = stronger inhibition) at 10 µM; AID 588511; hit rate 1.2% among 310,000;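 active = ratio plate-corrected score three or more library SD toward inhibition, starting fluorescence score within five deviations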;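 also: score derived from kinetic fluorescence span divided by baseline fluorescence per well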
CHT inh conf: confirmation of human choline transporter CHT inhibitors; shares compounds with CHT inh; CHT-expressing cells, choline membrane potential dye; LV-to-AA substituted CHT, HEK293 cells; CHT activity remaining % of control (active compounds read low), % at 10 µM; hit rate 70% among 2,400; AID 493221;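 active = choline transporter activity left, mean of duplicates at 10 µM, below buffer-only control mean minus 3 SD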;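 also: depolarization triggered by choline at its EC90 following an EC20 pre-addition; 0% = hemicholinium-3 full block and 100% = buffer-only control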
HEK293 CHT ctr: counter-screen for CHT inhibitors: effect in parental HEK293 cells; hit rate 4% among 2,400; membrane potential dye, choline response; active = decrease or increase beyond buffer ±3SD; membrane potential ratio readout (active if shifted either direction beyond buffer ±3SD; no single direction) at 10 µM; shares compounds with CHT inh;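 also: parental cells lack the transporter so any hit is non-specific; ratio is peak minus trough fluorescence over baseline after EC90 choline challenge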
TMEM16A reconf: TMEM16A (mouse) chloride channel inhibition, re-confirmation | shares compounds with TMEM16A inh | HEK293 TMEM16A/YFP-H148Q, iodide quench fluorescence; ionomycin added to raise cell calcium | inhibition, % at 10 µM | hit rate 39% among 2,300;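 active = mean duplicate percent inhibition, scaled so buffer wells are 0 and the reference blocker 100, over three buffer SD above buffer mean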
TMEM16A Ca cntr: alters calcium mobilization in TMEM16A HEK293 cells, counter-screen; calcium response (% of ionomycin), % at 10 µM; hit rate 2% among 2,300; TMEM16A/YFP HEK293, Fluo4 calcium mobilization; shares compounds with TMEM16A inh; AID 652231;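 active = duplicate-averaged calcium signal over 20% of the ionomycin maximum, relative to buffer baseline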;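 also: each well's signal is peak minus trough fluorescence divided by its pre-addition baseline; 0% = buffer wells and 100% = ionomycin wells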
Parental YFP cnt: parental YFP-HEK293 iodide quench counter-screen activity; shares compounds with TMEM16A inh; AID 652233; 2,300 tested, under 10 active; YFP ratio F(max-min)/F0 at 10 µM; ionomycin;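 active = yellow fluorescent protein signal ratio exceeding the buffer control mean by over 5 SD of those controls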;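 also: ratio is mean of duplicate wells from kinetic YFP trace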
ClC-1 rat inh: blocks the rat ClC-1 voltage-dependent chloride channel; shares compounds with TMEM16A inh; CHO ClC-1-YFP, iodide influx fluorescence quench; iodide control reads 0, buffer control 100; ratio percent, % at 10 µM; 2,300 tested, under 10 active; AID 652236;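 active = duplicate-mean ratio percent above the mean of iodide-only control wells, which defines zero, plus 5 of their SD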;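 also: higher percent means stronger block of ClC-1 iodide influx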
Active calls of the source: *.

What do the screens show for `O=C(OCC(=O)N1N=C(c2ccc(Cl)cc2)CC1c1ccco1)c1cccnc1` (stereo unspecified)?
TMEM16A act: inactive

Results for COc1ccc(CSc2nc3nc(C)cc(C)n3n2)cc1F ?
TMEM16A act: inactive; CHT allo act: inactive; Kir21 inh: 0.38; CHT inh: -6*; GPR7 antagonist: -3; TMEM16A inh: inactive; CHT inh conf: 46%*; HEK293 CHT ctr: inactive

What do the screens show for `Cc1nc2cc(C(=O)N3c4ccccc4CC3C)ccc2s1` (stereo unspecified)?
TMEM16A act: inactive; CHT allo act: inactive; Kir21 inh: -0.87; CHT inh: -5.3*; GPR7 antagonist: 4; TMEM16A inh: inactive; CHT inh conf: 56%*; HEK293 CHT ctr: inactive

How did O=C(NC(=S)NNC(=O)c1cccs1)c1ccc(Br)o1 do in these assays?
TMEM16A act: inactive; CHT allo act: inactive; Kir21 inh: -0.54; CHT inh: -7.5*; GPR7 antagonist: 1; TMEM16A inh: inactive; CHT inh conf: 43%*; HEK293 CHT ctr: inactive

What do the screens show for `COc1ccc(C=O)cc1Cn1cnc2c(cnn2C)c1=O`?
TMEM16A act: inactive; CHT allo act: inactive; Kir21 inh: -0.27; CHT inh: -5.7*; GPR7 antagonist: -4; TMEM16A inh: inactive; CHT inh conf: inactive; HEK293 CHT ctr: inactive

Results for Nc1ncnc2c1ncn2[C@@H]1O[C@H](CO)[C@@H](O)[C@H]1O ?
TMEM16A act: inactive; CHT allo act: inactive; Kir21 inh: 0.59; CHT inh: -6*; GPR7 antagonist: -25; TMEM16A inh: inactive; CHT inh conf: 30%*; HEK293 CHT ctr: inactive

What do the screens show for `CCOC(=O)CNC(=O)CSc1nc(Cc2ccccc2)nc2ccccc12`?
TMEM16A act: inactive; CHT allo act: inactive; Kir21 inh: -2.1; CHT inh: -6.6*; GPR7 antagonist: -14; TMEM16A inh: inactive; CHT inh conf: inactive; HEK293 CHT ctr: inactive

What do the screens show for `Cc1ccc(C2CC2C(=O)NNC(=S)Nc2cccc(Cl)c2)cc1` (stereo unspecified)?
TMEM16A act: inactive; CHT allo act: inactive; Kir21 inh: -2.1; CHT inh: -12*; GPR7 antagonist: -14; TMEM16A inh: 25*; CHT inh conf: 43%*; HEK293 CHT ctr: inactive; TMEM16A reconf: 23%*; TMEM16A Ca cntr: inactive; Parental YFP cnt: -1; ClC-1 rat inh: -13

How did CC[C@@H](C(=O)[C@@H](C)[C@@H](O)[C@H](C)[C@@H]1O[C@@H]([C@@H](CC)C(=O)O)CC[C@@H]1C)[C@H]1O[C@]2(C=C[C@@H](O)[C@]3(CC[C@@](C)([C@H]4CC[C@](O)(CC)[C@H](C)O4)O3)O2)[C@H](C)C[C@@H]1C do in these assays?
TMEM16A act: inactive

How did O=C(Nc1ccc(OCc2ccccc2)cc1)Nc1ccccc1C(=O)NCCCN1CCOCC1 do in these assays?
TMEM16A act: inactive; CHT allo act: inactive; Kir21 inh: 0.13; CHT inh: -5*; GPR7 antagonist: 5; TMEM16A inh: inactive; CHT inh conf: 44%*; HEK293 CHT ctr: inactive

What do the screens show for `O=C(Cc1ccc(-n2c(=O)c3ccccc3n(Cc3ccccc3F)c2=O)cc1)NCC1CCCO1` (stereo unspecified)?
TMEM16A act: inactive; CHT allo act: inactive; Kir21 inh: 0.85; CHT inh: -7.8*; GPR7 antagonist: -7; TMEM16A inh: inactive; CHT inh conf: 41%*; HEK293 CHT ctr: inactive

How did c1ccc2[nH]c(CSc3nc4ccccc4s3)nc2c1 do in these assays?
TMEM16A act: inactive; CHT allo act: inactive; Kir21 inh: 0.31; CHT inh: -6*; GPR7 antagonist: -5; TMEM16A inh: inactive; CHT inh conf: inactive; HEK293 CHT ctr: inactive

What do the screens show for `CC(C)c1ccc(/C=C/c2ccc(=O)n(C)n2)cc1`?
TMEM16A act: inactive; CHT allo act: inactive; Kir21 inh: 0.84; CHT inh: -6.9*; GPR7 antagonist: -1; TMEM16A inh: inactive; CHT inh conf: inactive; HEK293 CHT ctr: inactive

How did COc1cc(C[C@@H](C)[C@@H](C)Cc2ccc(O)c(OC)c2)ccc1O do in these assays?
TMEM16A act: inactive

Results for CCN(CCCNC(=O)C1CCN(C(=O)c2cc3sccc3n2C)CC1)Cc1ccccc1 ?
TMEM16A act: inactive; CHT allo act: inactive; Kir21 inh: -1.1; CHT inh: inactive; GPR7 antagonist: 13; TMEM16A inh: inactive

How did Cc1ccc(CNc2ccc([N+](=O)[O-])cc2C(N)=O)cc1 do in these assays?
TMEM16A act: inactive; CHT allo act: inactive; CHT inh: inactive; TMEM16A inh: inactive

Results for CCCCNC(=S)N(Cc1ccco1)Cc1cc2cc3c(cc2[nH]c1=O)OCCO3 ?
TMEM16A act: inactive; CHT allo act: inactive; Kir21 inh: -0.89; CHT inh: inactive; GPR7 antagonist: -3; TMEM16A inh: inactive

Results for CC(C)=CCN1CCN(Cc2nc(-c3ccc(F)cc3)cs2)CC1CCO (stereo unspecified) ?
TMEM16A act: inactive; CHT allo act: inactive; Kir21 inh: -1.4; CHT inh: -5.4*; GPR7 antagonist: -14; TMEM16A inh: inactive; CHT inh conf: inactive; HEK293 CHT ctr: inactive

What do the screens show for `Nc1ncc(Br)cc1S(=O)(=O)Nc1cc(C(F)(F)F)cc(C(F)(F)F)c1`?
TMEM16A act: -5*; CHT allo act: inactive; Kir21 inh: -2.9; CHT inh: -12*; GPR7 antagonist: 20; TMEM16A inh: 100*; CHT inh conf: 29%*; HEK293 CHT ctr: inactive

Results for COC(=O)[C@]1(C)CCC[C@@]2(C)C3CC[C@@]4(C)C[C@]3(CCC21)CC(=O)N4 (stereo partly specified) ?
TMEM16A act: inactive

Results for CC(C)COC(=O)N1CCN(S(=O)(=O)c2ccc3c(c2)CCC3)CC1 ?
TMEM16A act: inactive

Compound activity (PubChem BioAssay)
